# Several values for one entry are separate records, joined by “and”; a condition that tells them apart may be missing. Equal values may be shown once. More than one record can exist for a structure, and the calls need not agree. Activity calls are given as the source filed them. How the source made its calls: active means hit-call score of the fitted dose curve at least 0.9, where 1 is the maximum; inactive means score below 0.9.
# Read-out: Interleukin-1 alpha (IL1a), IL1A (gene 3552)
# Assay: BSK_BE3C_IL1a: BioMAP Diversity Plus: BE3C Assay for Interleukin-1 alpha (IL1a) Biomarker Activity (AID 2283016)
# Conditions: primary human bronchial epithelial cells; actives raise or lower the signal
# Experimental: BSK_BE3C is a cell-based, multiplexed-readout assay that uses bronchial epithelial cell, a human lung primary cell, with measurements taken at 24 hours after chemical dosing in a 96-well plate.BSK_BE3C_IL1a is an assay component measured in the BSK_BE3C assay. It measures IL-1a antibody related to regulation of gene expression using ELISA technology.Data from the assay component BSK_BE3C_IL1a was analyzed into 1 assay endpoint. This assay endpoint, BSK_BE3C_IL1a, was analyzed with bidirectional fitting relative to DMSO as the negative control and baseline of activity. Using a type of binding reporter, gain or loss-of-signal activity can be used to understand changes in the signaling as they relate to the gene IL1A. Furthermore, this assay endpoint can be referred to as a primary readout, because this assay has produced multiple assay endpoints where this one serves a signaling function. To generalize the intended target to other relatable targets, this assay endpoint is annotated to the cytokine intended target family, where the subfamily is interleukins.
# The levels of cell surface (or secreted, indicated by the prefix "s") biomarker endpoints were measured by ELISA. Overt cytotoxicity to cells in confluent adherent cultures (all systems other than the BT system) was assessed by measuring total protein levels using sulforhodamine B (SRB) staining in parallel cultures at the time of biomarker measurements, indicated as SRB endpoints. For proliferation assays for adherent cell types, individual cell types are cultured at sub-confluence and relative cell numbers quantified by SRB staining at time points optimized for each system (48 h: 3C and CASM3C systems; 72 h: BT and HDF3CGF systems; 96 h: SAg system). SRB was performed by staining cells with 0.1% SRB after fixation with 10% TCA and reading wells at 560 nm.Viability and proliferation of PBMC (T cells) was quantified by Alamar Blue reduction for the SAg and BT systems. For PBMC viability (referred to as PBMC Cytotoxicity within the assay endpoint names), cells were plated (75,000/well in a 96-well plate) and then chemical samples added for 1 h before addition of activators, SEB and TSST-1 (20 ng/mL final concentration each). Cells were incubated for 90 h. Then, Alamar Blue (20 uL/well) (Invitrogen, Cat DAL1100) was added for 6 h, and the plates were read with a fluorescence microplate reader at 546/580 nm (excitation/emission). For PBMC proliferation, cells were plated and activated as above but incubated for only 16 h prior to addition of Alamar Blue. Plates were read after 6 h.
SMILES,AC50,outcome
CCCCCCCCCCCCCC[N+](C)(C)C,3.83 µM (active),–
CC1=C(/C=C/C(C)=C/C=C/C(C)=C/C(=O)O)C(C)(C)CCC1,–,inactive
CCCCC(CC)COC(=O)CCCCC(=O)OCc1ccccc1 (stereo not given),–,inactive
CC(C)(C)c1cccc(C(C)(C)C)c1O,–,inactive
OCCC(F)(F)C(F)(F)C(F)(F)C(F)(F)C(F)(F)C(F)(F)C(F)(F)C(F)(F)F,18.2 µM (active) and 18.6 µM (active),inactive
CN1CCC[C@H]1c1cccnc1,–,inactive
Cc1oc(-c2ccccc2)nc1CCOc1ccc(C[C@H](Nc2ccccc2C(=O)c2ccccc2)C(=O)O)cc1,5.44 µM (active),–
c1ccc2c(c1)ccc1ccccc12,–,inactive
CC(=O)NC1(c2cccc(F)c2)CCN(CC[C@@]2(c3ccc(Cl)c(Cl)c3)CN(c3ccccc3)C(=O)CO2)CC1,–,inactive
CC(=O)CC(C)(C)O,–,inactive
CC#C[C@]1(O)CC[C@H]2[C@@H]3CCC4=CC(=O)CCC4=C3[C@@H](c3ccc(N(C)C)cc3)C[C@@]21C,32.1 µM (active),–
OC1CCC(C2CCCCC2)CC1 (stereo not given),–,inactive
CCCCCCCCOC(=O)CCCCCCCCC(=O)OCCCCCCCC,–,inactive
COC(=O)CCCCC(=O)OC,–,inactive
CCCCC(CC)COC(=O)CCCCC(=O)OCC(CC)CCCC (stereo not given),–,inactive
COCC(C)OCC(C)O (stereo not given),–,inactive
CC(C)CCCCCCOC(=O)CCCCC(=O)OCCCCCCC(C)C,–,inactive
CC[C@H](c1ccc(O)cc1)[C@@H](CC)c1ccc(O)cc1,24.3 µM (active),–
CCCCCCCCCCCCc1ccccc1S(=O)(=O)O,14.3 µM (active),–
Cc1cc(C)c(O)c(C)c1,–,inactive

SMILES,AC50,outcome
OC1CCCCC1,–,inactive
CCCCCCCC(=O)O,–,inactive
CCCCCCCCCCCCCCCS(=O)(=O)Oc1ccccc1,–,inactive
CC(O)CO (stereo not given),–,inactive
CC(C)(C)c1ccc(O)c(C(C)(C)C)c1,33.7 µM (active),–
NC(=O)N1C(=O)C(C(=O)c2cc(Cl)cs2)c2cc(F)c(Cl)cc21 (stereo not given),7.87 µM (active),–
OCCC(F)(F)C(F)(F)C(F)(F)C(F)(F)C(F)(F)C(F)(F)F,–,inactive
CCCOc1sc(C(=O)N2CCC(c3cc(CN)ccc3F)CC2)c(C)c1Br,5.86 µM (active),–
C=C(C)C(=O)OCCC(F)(F)C(F)(F)C(F)(F)C(F)(F)C(F)(F)C(F)(F)F,–,inactive
CC(C)(C)c1cc(C(C)(C)C)c(O)c(C(C)(C)C)c1,–,inactive
Nc1cccc2c(N)cccc12,–,inactive
O=C(O)Cc1cc(I)c(Oc2cc(I)c(O)c(I)c2)c(I)c1,8.95 µM (active),–
CCC(=C(c1ccc(O)cc1)c1ccc(OCCN(C)C)cc1)c1ccccc1,9.53 µM (active),–
O=C(O)c1ccccc1C(c1ccc(O)cc1)c1ccc(O)cc1,–,inactive
Oc1cccc(O)c1,–,inactive
CN(C)C=O,–,inactive
CCCCCCCCC(=O)O,–,inactive
CCCCCCCCCCCCN1CCCC1=O,33.2 µM (active),–
CCc1ccc(CCOc2ccc(CC3SC(=O)NC3=O)cc2)nc1 (stereo not given),–,inactive

# Source: PubChem BioAssay (EPA / NIEHS)
